Screens as filed in PubChem BioAssay.
FMDV inh – antivirals against foot and mouth disease virus | FMDV antiviral cell-based qHTS | Potency, µM (titrated, usually from 57.9 µM), for the others: top-dose activity change, negative = inhibition, actives largely listed as inhibitors | hit rate 1.2% among 410,000; calls by dose curve; tested in HEK293T cells; further: read-out not given here; nearly all actives have a fitted effect of over 45% in size
LASV entry inh – inhibitors of Lassa virus binding or cell entry; hit rate 1.2% among 300,000; AID 540256; Lassa virus pseudotype entry inhibition, cell reporter; Potency, µM (doses to about 37.9 µM), for the others: at the highest dose activity change, negative = inhibition, actives largely listed as inhibitors; calls by dose curve; tested in HEK293 cells; further: nearly all actives have a fitted effect of over 50% in size
MARV entry inh – inhibitors of Marburg virus binding or cell entry; Marburg virus pseudotyped entry inhibition, cell reporter; Potency, µM (highest dose often 37.8 µM), inactives show at the highest dose activity change, negative = inhibition, most hits filed as inhibitors; hit rate 1.8% among 300,000; AID 540276; calls by dose curve; tested in HEK293 cells
Vaccinia mCherry – inhibitors of vaccinia virus infection (mCherry reporter signal); Potency, µM (doses to about 36.5 µM), for the others: top-dose activity change, negative = inhibition, usual class: inhibitors; Vaccinia virus mCherry reporter infection, fluorescence; AID 720579; hit rate 0.63% among 310,000; calls by dose curve; tested in A549 cells; further: nearly all actives have a fitted effect of over 35% in size
Vaccinia Venus – vaccinia inhibition (Venus reporter); Vaccinia virus Venus reporter expression, fluorescence; Potency, µM (top dose mostly 36.5 µM), without a hit: at the top dose activity change, negative = inhibition, usual class: inhibitors; hit rate 0.46% among 330,000; AID 720580; calls by dose curve; tested in A549 cells; further: nearly all actives have a fitted effect of over 30% in size
An asterisk follows results filed as active; ! = not confirmed by another sample; [ ] = dose if it differs, or a comment. Hits are enriched below; roughly 3.2% of the tested compounds scored in any of these assays. On the % scale 0 is the no-effect control and ±100 the full control effect; potency means the concentration at half of the fitted maximal effect.

CCCc1cnc2c(c1SCC(=O)Nc1ccccc1F)c(=O)n(C)c(=O)n2C was read as FMDV inh -8%, LASV entry inh -2%[46.1 µM], Vaccinia mCherry -13% and Vaccinia Venus -4%.
For N#Cc1cccc(NC(=O)C2CCN(c3nc(-c4ccc(Cl)cc4)no3)CC2)c1 the results were FMDV inh 25µM*, LASV entry inh 8%[46.1 µM], Vaccinia mCherry -12%[7.34 µM] and Vaccinia Venus -12%[7.34 µM].
Screening CC1=C[C@@H](COCc2ccccc2)O[C@@]2(C1)C(=O)Nc1cccc(Br)c12 returned LASV entry inh inconclusive and MARV entry inh 9%[14.2 µM].
COc1ccc(N(CC(=O)Nc2ccccc2OC)S(=O)(=O)c2ccc(NC(C)=O)cc2)cc1 was read as FMDV inh 0%, LASV entry inh 3.2µM*, MARV entry inh inconclusive, Vaccinia mCherry -26% and Vaccinia Venus inconclusive.
For CCCn1c(C)cc(C(=O)CN2C(=O)c3ccccc3S2(=O)=O)c1C the results were FMDV inh inconclusive, Vaccinia mCherry inactive and Vaccinia Venus -13%.
CCCC(c1nnnn1CS(=O)(=O)c1ccc(C)cc1)N1CCN(C2CCCC2)CC1 (stereo not given) was read as FMDV inh -17%, LASV entry inh 22%, MARV entry inh inconclusive, Vaccinia mCherry 3% and Vaccinia Venus -12%.
Screening O=C(CCS(=O)(=O)c1ccc(Br)s1)N1CCc2ccccc21 returned FMDV inh 46%, LASV entry inh 0% and MARV entry inh 20%.
CCn1c(=O)n(CC)c2cc(N3CCCC3)c(NC(=O)c3cc(Cl)ccc3OC)cc21 was read as FMDV inh -29%, LASV entry inh -22%[46.1 µM], MARV entry inh 20%[46.1 µM], Vaccinia mCherry -5% and Vaccinia Venus -3%.
`CCOc1ccc(OCC)c(NS(=O)(=O)c2cc(Br)cc3c2N(C(C)=O)C(C)C3)c1` (stereo not given) gave FMDV inh 50%, LASV entry inh 7%[46.1 µM], MARV entry inh 7%[46.1 µM], Vaccinia mCherry -15% and Vaccinia Venus -4%.
C[C@H]1CC[C@H]2C(=O)N(Cc3ccccc3)C[C@@H](O)CN2[C@H]1c1ccc(Br)cc1 was read as MARV entry inh -33%[14.2 µM].
Cc1cnc(C)c(-c2cc(F)cc3c2OC(CNC(=O)Cc2c(C)noc2C)C3)n1 (stereo not given) was read as FMDV inh -2%, Vaccinia mCherry inactive and Vaccinia Venus -14%.
Cc1cnc(-c2nc3ccccc3n2C(C(=O)NC(C)(C)C)c2ccccc2)cn1 (stereo not given) was read as FMDV inh -2%, Vaccinia mCherry 1% and Vaccinia Venus -15%.
CCCCN(CC)CCCNC(=O)c1cc2c(=O)[nH]c3ccccc3c2s1 was read as FMDV inh -16%, LASV entry inh -18%, MARV entry inh 7.1µM*, Vaccinia mCherry -9% and Vaccinia Venus -10%.
For Clc1ccc(CSC(Cn2ccnc2)c2ccc(Cl)cc2Cl)cc1 (stereo not given) the results were FMDV inh inconclusive, LASV entry inh inconclusive, MARV entry inh inconclusive, Vaccinia mCherry -2% and Vaccinia Venus inconclusive.
COC(=O)C(=C/C(C)=C/c1cccs1)C(=O)OC was read as FMDV inh 28µM*, LASV entry inh inconclusive, MARV entry inh inconclusive, Vaccinia mCherry -17% and Vaccinia Venus -14%.
For COc1ccc(-n2nnnc2S(=O)(=O)CC(=O)N2CCCCC2)cc1 the results were FMDV inh 20µM*, Vaccinia mCherry 13µM* and Vaccinia Venus inconclusive.
For CC(C)C1C(=O)N(Cc2cn(CC3CCCCC3)nn2)CCS(=O)(=O)N1Cc1ccc(-c2ccc(Cl)cc2)cc1 (stereo not given) the results were FMDV inh -26%, LASV entry inh inconclusive, Vaccinia mCherry 10µM* and Vaccinia Venus inconclusive.
For CCN(CC)S(=O)(=O)c1cc(C(=O)OCC(=O)Nc2ccc(-c3nc4ccc(C)cc4s3)cc2)ccc1F the results were FMDV inh -17%, LASV entry inh 3.2µM*!, MARV entry inh inconclusive, Vaccinia mCherry inactive and Vaccinia Venus -5%.
O=S(=O)(NCC(c1cccnc1)N1CCN(c2ccccc2F)CC1)c1cccs1 (stereo not given) was read as FMDV inh -3%, MARV entry inh 2%, Vaccinia mCherry -17% and Vaccinia Venus -9%.
Screening Cc1cc(C)c2c(c1)-c1c(ssc1=S)C(C)(C)N2C(=O)CN1C(=O)c2ccccc2C1=O returned FMDV inh 0%, LASV entry inh -7%, MARV entry inh 4µM*, Vaccinia mCherry inactive and Vaccinia Venus -10%.
Screening CCCCCCCCN1C(=O)[C@H](CC(=O)N2CCN(C(=O)c3ccco3)CC2)C[C@@]2(C(=O)OC)CC(C)(C)CC=C12 returned FMDV inh -23%, Vaccinia mCherry 4% and Vaccinia Venus -25%.
Cc1ccccc1NC(=O)C1CCN(S(=O)(=O)c2ccc3c(c2)NC(=O)C(C)S3)CC1 (stereo not given) was read as FMDV inh 14%, LASV entry inh -9%[46.1 µM], MARV entry inh -5%[46.1 µM], Vaccinia mCherry -7% and Vaccinia Venus -2%.
N[C@@H]1C=CC=C(C(=O)O)C1 was read as MARV entry inh -4%.
Screening COc1ccc(/C=C(/C(=O)c2cccs2)N2C=CC=CC2=C(C#N)C#N)cc1 returned FMDV inh -18% and MARV entry inh -1%.
Screening CC(=O)NC1=NN(C(C)=O)C(C)(c2ccco2)S1 (stereo not given) returned FMDV inh -4%, LASV entry inh -26%[46.1 µM], MARV entry inh 3.2µM*, Vaccinia mCherry inconclusive and Vaccinia Venus -14%.
Screening COc1ccc(Cc2nccc3cc(OC)c(OC)cc23)cc1OC returned FMDV inh 18µM*, LASV entry inh inconclusive, MARV entry inh inconclusive, Vaccinia mCherry inconclusive and Vaccinia Venus inconclusive.
`COC(=O)N/N=C/c1ccc([N+](=O)[O-])s1` gave FMDV inh -11%, LASV entry inh inconclusive, MARV entry inh inconclusive, Vaccinia mCherry -20% and Vaccinia Venus inconclusive.
Screening COc1cc(OC)cc(-c2cc3nc(C)c(CCC(=O)NCc4ccc(Cl)cc4)c(C)n3n2)c1 returned FMDV inh 13µM*, LASV entry inh inconclusive, MARV entry inh 4.5µM*, Vaccinia mCherry -5% and Vaccinia Venus -22%.
CCC(NC(=S)NCc1ccc(F)cc1)c1ccc(C)cc1 (stereo not given) was read as FMDV inh 3%, LASV entry inh inconclusive, MARV entry inh 10µM*, Vaccinia mCherry -24% and Vaccinia Venus -8%.
For Cc1oc(-c2ccccc2F)nc1CS(=O)(=O)CC(=O)N1CCN(c2ccccc2)CC1 the results were FMDV inh 25µM*, LASV entry inh 6%[46.1 µM], MARV entry inh -6%[46.1 µM], Vaccinia mCherry inconclusive and Vaccinia Venus inconclusive.
Screening O=P(Oc1ccccc1)(Oc1ccccc1)N1CCN(c2ccc(F)cc2)CC1 returned FMDV inh -25%, LASV entry inh inconclusive, MARV entry inh 10µM*, Vaccinia mCherry -22% and Vaccinia Venus -17%.
`O=C(CNC(=O)C1CCCCC1)OCc1ccccc1` gave Vaccinia mCherry 23% and Vaccinia Venus 15%.
COc1cccc(CN2CCN(Cc3nc(C(C)C)cs3)CC2CCO)c1 (stereo not given) was read as FMDV inh -26%, LASV entry inh inconclusive, MARV entry inh -11%[46.1 µM], Vaccinia mCherry -11% and Vaccinia Venus 8%.
For O=C(CSc1nnc(-c2ccccc2Br)o1)N1CCN(C(=O)c2ccco2)CC1 the results were LASV entry inh 2%, MARV entry inh -3%, Vaccinia mCherry 13µM* and Vaccinia Venus inconclusive.
Screening N#CC1=C(N)Oc2cc(N)ccc2C1c1cccnc1 (stereo not given) returned FMDV inh -21%, LASV entry inh -1%, MARV entry inh 16µM*, Vaccinia mCherry -19% and Vaccinia Venus -26%.
